Screen size: about 310,000 compounds; about 14,000 (4.5%) showed an effect of 50% or more. Effects have a minus sign here. The sample as a whole holds a higher share of strong results than the screen did. Where a SMILES comes first, the peptide text is derived from it.
These compounds were tested against human ether-à-go-go-related gene (hERG) potassium channel (human, UniProt Q12809) (assay: primary screen, population patch clamp on CHO cells stably expressing hERG; higher = less effect of the substance).
Sequence of human ether-à-go-go-related gene (hERG) potassium channel (Q12809 whole entry, looked up): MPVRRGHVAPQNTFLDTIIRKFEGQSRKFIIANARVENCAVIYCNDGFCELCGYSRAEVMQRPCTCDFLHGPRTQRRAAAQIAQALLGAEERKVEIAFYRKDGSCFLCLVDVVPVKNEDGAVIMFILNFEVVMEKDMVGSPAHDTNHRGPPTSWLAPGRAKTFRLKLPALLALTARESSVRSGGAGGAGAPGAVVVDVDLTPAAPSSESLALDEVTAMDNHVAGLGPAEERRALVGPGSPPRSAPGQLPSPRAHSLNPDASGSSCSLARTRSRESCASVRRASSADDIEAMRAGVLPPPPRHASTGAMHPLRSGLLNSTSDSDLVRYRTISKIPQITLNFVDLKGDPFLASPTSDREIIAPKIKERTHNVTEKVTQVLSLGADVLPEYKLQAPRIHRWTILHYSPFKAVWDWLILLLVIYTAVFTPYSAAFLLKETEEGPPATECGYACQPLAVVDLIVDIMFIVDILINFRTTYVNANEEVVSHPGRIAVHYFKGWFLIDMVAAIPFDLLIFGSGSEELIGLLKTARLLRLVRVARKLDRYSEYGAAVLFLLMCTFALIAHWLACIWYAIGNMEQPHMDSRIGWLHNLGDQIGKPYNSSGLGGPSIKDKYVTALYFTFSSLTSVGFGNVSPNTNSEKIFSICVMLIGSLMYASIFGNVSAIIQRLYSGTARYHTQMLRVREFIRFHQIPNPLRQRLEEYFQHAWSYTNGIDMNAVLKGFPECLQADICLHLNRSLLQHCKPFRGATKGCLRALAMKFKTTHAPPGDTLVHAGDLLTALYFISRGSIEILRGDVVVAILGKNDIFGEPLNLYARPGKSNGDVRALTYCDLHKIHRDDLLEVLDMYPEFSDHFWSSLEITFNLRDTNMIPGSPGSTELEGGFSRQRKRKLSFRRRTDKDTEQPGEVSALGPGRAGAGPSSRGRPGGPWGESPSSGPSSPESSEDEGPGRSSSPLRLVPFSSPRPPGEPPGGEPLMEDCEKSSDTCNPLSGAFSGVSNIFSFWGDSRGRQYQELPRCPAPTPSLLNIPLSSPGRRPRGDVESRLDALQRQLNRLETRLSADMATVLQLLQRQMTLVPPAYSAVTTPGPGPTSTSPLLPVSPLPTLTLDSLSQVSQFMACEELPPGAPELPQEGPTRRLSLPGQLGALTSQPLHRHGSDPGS
Procedure: Briefly, Chinese hamster ovary (CHO) cells stably expressing the hERG channel were dislodged from tissue culture flasks and dispensed into PPC plates. […] During the recording, background leak currents were estimated by a 100 ms step to -80 mV from an initial holding potential of -70 mV and subtracted from the subsequent current measurement. The campaign was conducted in two phases using slight differences in recording protocol. In the first phase, the initial voltage pulse used a 100 ms step to -30 mV from a holding potential of -70 mV, a 2 s conditioning step to +25 mV, and a 2 s test step to -30 mV. During the second phase of the screen, the potential during the conditioning step was raised to +45 mV. In both phases of the campaign, a secondary voltage pulse was applied using the same parameters as the second phase initial pulse. The initial and secondary pulses were applied in the absence of compound, and upon application of 1 μM and 10 μM test concentrations. […]
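Further: peak tail current of the secondary pulse compared with the same well before compound.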

Structure (SMILES) | hERG current change (%, negative = inhibition) at 10uM [%]
COc1ccc(CC(O)CC2c3c(cc4c(c3OC)OCO4)CCN2C)cc1.Cl (centres unmarked) | -78.9
COc1cc(CNCCc2ccc(F)cc2)ccc1OCc1ccc(Cl)nc1.Cl | -68.2
CCOC(=O)N1CCC(N2CCN(Cc3ccc(F)c(F)c3)C(CCO)C2)CC1 (centres unmarked) | -44.7
Cc1ccc(OCC(=O)Nc2ccc(C(N)=O)cc2)cc1 | 16.5
O=C(CCS(=O)(=O)c1ccc(F)cc1)N1CCN(c2ccccc2)CC1 | -23.2
COc1ccc(-n2c(O)c(C(C)=NCCc3c[nH]c4ccccc34)c(=O)[nH]c2=O)cc1 | 14.6
CN(C)c1ccc(C(=S)Nc2ccccc2)cc1 | 12.5
COc1ccc(S(=O)(=O)N(CC(=O)Nc2ccccc2C(=O)N2CCOCC2)c2ccc(F)cc2)cc1 | -57
Cc1ccc(C)n1-c1ccc(C(=O)NC2CCN(Cc3ccccc3)CC2)cc1 | -65.5
c1ccc(-c2nnc(-c3ccncc3)nc2-c2ccccc2)cc1 | -24.5
O=C(NC1CCCCC1)C(c1ccccn1)N(C(=O)c1csnn1)c1ccccc1 (centres unmarked) | 1.6
O=C(CSc1ccc(-c2ccco2)nn1)Nc1cccc(F)c1 | -55.2
O=[N+]([O-])c1ccc2nc(NCCCO)nc(-c3ccccc3)c2c1 | -22.7
Cc1cc(Cn2nc(C(=O)NCc3cccc(C(F)(F)F)c3)cc2-c2ccccc2)on1 | -57
COC(=O)c1ccc(C(=O)N2CCCC(N3CCN(c4ccc(F)cc4)CC3)C2)nc1 (centres unmarked) | -56.1
CC(C)C(NS(=O)(=O)c1cccs1)C(=O)NCc1ccccc1Cl (centres unmarked) | 0.166
Cn1nc(C(=O)N2CCN(c3ccccc3)CC2)c2c1-c1ccccc1S(=O)(=O)C2 | -40.9
CC(C)(C)OC(=O)COc1cc(F)ccc1[N+](=O)[O-] | -3.54
Cc1ccc(-c2nnc(SCC#CCOC(=O)c3ccco3)o2)cc1 | -6.36
COc1ccc(CNC(=O)C2CCN(C(=O)[C@@H]3Cc4ccccc4CN3)CC2)cc1 | -24.8
O=C1CSC(c2ccccn2)N1c1ccc(F)cc1F (centres unmarked) | -0.569
N/C(=N\OC(=O)COc1ccc(Br)cc1)c1cccnc1 | -3.21

Structure (SMILES) | hERG current change (%, negative = inhibition) at 10uM [%]
CCc1nc(Nc2ccc(N3CCN(C(C)=O)CC3)cc2)c2oc3ccccc3c2n1.Cl | -43.7
Cc1cc(C)cc(NC(=O)CN2CCCN(S(=O)(=O)c3ccc(Br)s3)CC2)c1 | -6.01
COc1ccc(S(=O)(=O)N2CCC(NC(=O)c3cccnc3)CC2)cc1 | -64.7
O=C(CSc1ncn[nH]1)Nc1ccc2c(c1)OCCO2 | -26.9
Cc1ccc(Cn2c(=O)c3ccccc3n3c(CCC(=O)NCCN4CCOCC4)nnc23)cc1 | -19.5
CCOC(=O)N1CCN(C(=O)COC(=O)C2CCN(S(=O)(=O)c3c(Cl)cccc3Cl)CC2)CC1 | -38.1
O=C(NCCCn1ccnc1)c1ccc(Br)c(S(=O)(=O)N2CCOCC2)c1 | -7.41
Cc1ccc(S(=O)(=O)c2c(C)cc(C)[nH]c2=O)cc1 | 20.3
O=C1CN(C(=O)c2ccc(Br)o2)C(c2ccccc2)c2cc(F)ccc2N1 (centres unmarked) | -45.3
c1ccc(C2c3[nH]c4ccccc4c3CCN2Cc2cccn2-c2cccnc2)nc1 (centres unmarked) | -23.7
CCCC(=O)Nc1ccc2c(c1)nc(CN1CCCCC1)n2C | 2.55
CCc1ccccc1OCC(=O)N(CC)CC(=O)NCc1ccc(F)cc1 | 8
CCc1ccccc1NC(=O)CCS(=O)(=O)c1ccc(OC)cc1 | 7.48
NNC(=O)CN1C(c2ccccc2)=Nc2ccc(Br)cc2C1c1ccccc1 (centres unmarked) | -20
O=C1OC(c2ccc(Br)cc2)=N/C1=C\N1CCCCC1 | 22
CC(=O)NC(Cc1ccccc1)C(=O)NC(Cc1ccccc1)C(=O)O (stereo not drawn) (Ac-Phe-Phe-OH; configuration not given here) | 10.4
Cc1ccccc1OCc1nc2ccccc2c(=O)n1/N=C/c1cn[nH]c1-c1ccc(Br)cc1 | 15.8
N#Cc1nc(Cc2cccc3ccccc23)oc1NCCCN1CCOCC1 | -26.3
CC(C)N1CCN(C(=O)c2ccc([N+](=O)[O-])cc2)CC1 | -39.8
C=CCc1ccccc1OCC(O)CN1CCN(c2ccccc2OC)CC1.Cl (centres unmarked) | -75.2
N#Cc1ccc(-c2ccccc2)nc1Sc1ccc(F)cc1 | 13.2
CCC(NC(=O)C1CCC1)c1ccccc1 (centres unmarked) | 12.6
